Data: PubChem BioAssay (NCI)
The panel holds about 83,000 compounds, 20% with a hit somewhere; the sample as a whole holds those more often.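 Negative percent growth values reflect cell death: -40 means 40% of the cells present at the start died, and -100 means all died.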 Activity calls are given as the source filed them. Rule for the calls: active = growth percent below 10; inactive = the rest.

Tests used:
Assay in all cases: NCI-60 one-dose screen, 48 h (100 = growth as untreated, 0 = no growth, -100 = all killed)
Conditions in all cases: 10 µM unless noted
[1] = system: SK-MEL-2 melanoma
[2] = system: EKVX NSCLC
[3] = system: SN12C renal
[4] = system: UO-31 renal
[5] = system: TK-10 renal
[6] = system: ACHN renal
[7] = system: CAKI-1 renal
[8] = system: A498 renal
[9] = system: CCRF-CEM leukemia
[10] = system: MOLT-4 leukemia
[11] = system: SR leukemia
[12] = system: RPMI-8226 leukemia
[13] = system: OVCAR-8 ovarian
[14] = system: OVCAR-5 ovarian
[15] = system: OVCAR-4 ovarian
[16] = system: SK-OV-3 ovarian
[17] = system: IGROV1 ovarian
[18] = system: OVCAR-3 ovarian
[19] = system: HS 578T breast
[20] = system: NCI/ADR-RES ovarian

Measured: growth

CC1(C)CC[C@]2(C(=O)O)CC[C@]3(C)C(=CC[C@@H]4[C@@]5(C)CC/C(=N\OCCC#N)C(C)(C)[C@@H]5CC[C@]43C)[C@@H]2C1
inactive: [1] 93.5% | [2] 70.7% | [3] 86.7% | [4] 61.1% | [5] 51.3% | [6] 100% | [7] 59.7% | [8] 51.3% | [9] 90.1% | [10] 101% | [11] 103% | [12] 97.5% | [13] 109% | [14] 103% | [15] 82.6% | [16] 110% | [17] 85.7% | [18] 110% | [19] 107% | [20] 116%

COc1cccc(O)c1/C=C(/C)c1ccc2c(OC)cccc2[o+]1
inactive: [1] 107% | [2] 96.5% | [3] 99.5% | [4] 79.7% | [5] 140% | [6] 98.9% | [7] 90.3% | [8] 95.7% | [9] 106% | [10] 107% | [11] 87.6% | [12] 109% | [13] 103% | [14] 106% | [15] 103% | [16] 106% | [17] 97% | [18] 116% | [19] 110% | [20] 100%

O=C(CCn1cc[n+](CC(=O)c2ccc(-c3ccccc3)cc2)c1)Nc1cccc2cccnc12
inactive: [1] 90.1% | [2] 81.9% | [3] 77.4% | [4] 88.1% | [5] 117% | [6] 104% | [7] 104% | [8] 98.8% | [9] 78.4% | [10] 84.3% | [11] 79.8% | [12] 34% | [13] 82.4% | [14] 91.7% | [15] 24.6% | [16] 74.6% | [17] 36.4% | [18] 51.9% | [19] 71.3% | [20] 99.7%

CC1(C)[C@@H](O)CC[C@]2(C)[C@H]3CC[C@@H]4[C@H]5[C@H](C(=O)/C=C\c6ccc([N+](=O)[O-])cc6)CC[C@]5(O)CC[C@@]4(C)[C@]3(C)CC[C@@H]12
active: [11] 1.04%
inactive: [1] 102% | [2] 53.1% | [3] 73.5% | [4] 55.2% | [5] 123% | [6] 45.5% | [7] 27.4% | [8] 48.7% | [9] 12% | [10] 22.9% | [12] 11.7% | [13] 76.8% | [14] 92% | [15] 41.1% | [16] 107% | [17] 56.6% | [18] 43.2% | [19] 59.9% | [20] 64%

C#CCOC(=O)[C@@H]1CCCN1CC#C
inactive: [1] 98.2% | [2] 86.3% | [3] 92.6% | [4] 66.1% | [5] 96.2% | [6] 85.7% | [7] 76.3% | [8] 93.5% | [9] 81.9% | [10] 61.5% | [11] 95.5% | [12] 71% | [13] 90.4% | [14] 103% | [15] 91.9% | [16] 97.6% | [17] 67.3% | [18] 87.3% | [19] 74.8% | [20] 85.7%

CCc1cccc2c3c(sc12)C(c1ccc(Cl)cc1)C(C#N)=C(/N=C/c1ccc(Cl)cc1)O3 (stereo not given)
inactive: [1] 31% | [2] 45.8% | [3] 33.9% | [4] 39.9% | [5] 56.4% | [6] 41.7% | [7] 37.5% | [9] 13% | [10] 30.2% | [11] 13.9% | [13] 28.1% | [14] 32.9% | [15] 79.1% | [16] 55.4% | [17] 28.1%
active: [8] -4.9% | [12] 8.79% | [18] -14.2% | [19] 8.08% | [20] 5.33%

Cc1ccc(-c2nnc(SCc3ccc(O)c4ncccc34)o2)cc1
active: [4] -12.8%
inactive: [1] 34.8% | [2] 22.1% | [3] 34.5% | [5] 24.3% | [6] 10.3% | [7] 24.8% | [8] 36.5% | [9] 12.3% | [10] 10.8% | [11] 32.8% | [12] 12.8% | [13] 12.2% | [14] 58.2% | [15] 15.8% | [16] 14.1% | [17] 13.7% | [18] 28.4% | [19] 15.5% | [20] 10.7%

Cn1ccnc1C(=O)/C=C/c1ccc(NC(=O)c2ccc(F)cc2)cc1
active: [9] 7.06% | [11] 8.3%
inactive: [1] 106% | [2] 42.1% | [3] 25% | [4] 42.3% | [5] 89.5% | [6] 37.6% | [7] 41.4% | [8] 78.1% | [10] 16.6% | [12] 10.6% | [13] 65% | [14] 41.2% | [15] 37.1% | [16] 67.2% | [17] 34.7% | [18] 17.9% | [19] 54.4% | [20] 27.5%

O=S(=O)(NCCCNc1nccc(-n2cnc3ccccc32)n1)c1ccc(C(F)(F)F)cc1
inactive: [1] 97.8% | [2] 75.1% | [3] 85.9% | [4] 60.7% | [5] 95.7% | [6] 87.1% | [7] 60.5% | [8] 72.1% | [9] 70.9% | [10] 67% | [11] 75.4% | [12] 69.7% | [13] 82.5% | [14] 96.3% | [15] 66.7% | [16] 92.5% | [17] 98.1% | [18] 96.8% | [19] 78.3% | [20] 81.1%

O=C1Nc2ccccc2/C1=C/c1ccc(COCC2CO2)n1-c1ccc(O)cc1 (stereo not given)
inactive: [1] 101% | [2] 102% | [3] 105% | [4] 89.7% | [5] 104% | [6] 97% | [7] 98.3% | [8] 115% | [9] 89.2% | [10] 98.8% | [11] 100% | [12] 95.7% | [13] 101% | [14] 107% | [15] 101% | [16] 114% | [17] 104% | [18] 111% | [19] 104% | [20] 106%

CCn1c(SCC(=O)Nc2cccc(C(=O)/C=C/c3ccccc3Cl)c2)nc2ccccc2c1=O
inactive: [1] 110% | [2] 85.8% | [3] 88.4% | [4] 68% | [5] 125% | [6] 97% | [7] 84.6% | [8] 94% | [9] 77.8% | [10] 93.2% | [11] 52.2% | [13] 98.9% | [14] 97.7% | [15] 86% | [16] 106% | [17] 65.7% | [18] 69.1% | [19] 92.2% | [20] 93.4%
active: [12] 6.75%

CNC1CCc2c(sc(NC(=O)c3ccc(C(C)(C)C)cc3)c2C(N)=O)C1 (stereo not given)
inactive: [1] 72.8% | [2] 54.6% | [3] 69.2% | [4] 79.5% | [5] 101% | [6] 37% | [7] 42.4% | [8] 73.9% | [9] 11.5% | [13] 74.6% | [14] 67% | [15] 81.4% | [16] 90.6% | [17] 65.8% | [18] 61.3% | [19] 57.3% | [20] 78.2%
active: [10] 0.786% | [11] 2.87% | [12] -5.86%

COc1ccc(NC(=O)Nc2ccc3c(ccn3C(=O)c3cccc(F)c3)c2)cc1
inactive: [1] 94.5% | [2] 88% | [3] 50.7% | [4] 94.1% | [5] 103% | [6] 53.9% | [7] 90.1% | [8] 88.7% | [9] 56.3% | [10] 73.2% | [11] 42.7% | [12] 78.9% | [13] 89.1% | [14] 62.3% | [15] 48.1% | [16] 106% | [17] 69.1% | [18] 13.5% | [19] 31.6% | [20] 65.5%

Fc1ccc(-c2cc3nc(C(Cl)Cl)nc(-c4ccco4)n3n2)cc1
active: [2] -8.73% | [4] -14.5% | [5] -11.7% | [6] -35.3% | [7] -23.7% | [8] -38.6% | [12] -31.5% | [14] -13.7% | [18] -46.9% | [19] -6.45% | [20] -18.9%
inactive: [1] 55.1% | [3] 59.1% | [9] 85.2% | [10] 59.7% | [11] 64.8% | [13] 10.4% | [15] 17.7% | [16] 18.8% | [17] 74.3%
